A number with no mark means an inactive call. The source made the active and inactive calls. The rule behind the calls is not given here.

For the first assay, the target named is L-lactate dehydrogenase (Plasmodium falciparum (isolate CDC / Honduras)) (UniProt Q27743). Put plainly: PfLDH activity inhibition – cell lysate, 3D7 strain, counter-screen for P. falciparum growth inhibition project (AID 2304).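 Note: 0% = vehicle and 100% = reference inhibitor.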 Particulars: P. falciparum 3D7 crude extract, LDH APAD/NBT absorbance; at 2 µM; stronger effect = higher value.
L-lactate dehydrogenase (Plasmodium falciparum (isolate CDC / Honduras)), sequence (Q27743 whole entry, looked up): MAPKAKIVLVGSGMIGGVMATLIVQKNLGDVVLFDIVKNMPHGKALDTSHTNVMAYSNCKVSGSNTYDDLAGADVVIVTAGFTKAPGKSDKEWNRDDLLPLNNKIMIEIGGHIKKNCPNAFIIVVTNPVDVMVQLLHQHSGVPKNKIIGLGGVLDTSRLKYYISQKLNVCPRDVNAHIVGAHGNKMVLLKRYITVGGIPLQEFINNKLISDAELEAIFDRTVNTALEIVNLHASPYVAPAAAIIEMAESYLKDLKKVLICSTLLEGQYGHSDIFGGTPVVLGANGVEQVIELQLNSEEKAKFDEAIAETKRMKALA
The inhibition is the change of the read-out against control, counted positive when it falls. As to `c1cc(CN2CCCCC2)cc(-c2csc(-c3nc4ccccc4[nH]3)c2)c1`, the inhibition was 4%.
Take `CC(=NNC(=S)NCCc1ccccc1)c1ccccn1`: the inhibition was 8%.
Consider `CN1CCCC(CN2CCN(Cc3cccc(-c4ccc(-c5nc6ccccc6[nH]5)s4)c3)CC2)C1` (stereo not given), for which the inhibition is -6%.
Take `CN1CCN(c2ccc3nc(-c4ccc5nc(-c6ccc(O)cc6)[nH]c5c4)[nH]c3c2)CC1`: the inhibition was 3%.
For `CCOc1ccc2c(NN=Cc3ccccc3OC)cc(C)nc2c1`, the inhibition is 0%.
As to `CO/C(=C\C=C\c1cc2cc(Cl)c(Cl)cc2[nH]1)C(=O)Nc1ccc(NCCN(C)C)nc1`, the inhibition was -1%.
On the same count and under the same terms, the result for `CCN(CC)CCN(Cc1ccc(-c2ccc(C(F)(F)F)cc2)cc1)C(=O)Cn1c(CCc2cc(F)ccc2F)nc(=O)c2ccccc21` reads 4%; that for `Nc1ncc(-c2ccccc2)cc1-c1cccc2ncccc12`, -2%; that for `Cc1nc(-c2cccc(Nc3nccc(NCC(O)c4cccc(F)c4)n3)c2)cs1` (stereo not given), 1%.
For the compound `Cc1cnc(Nc2ccccc2)nc1NCCC(=O)Nc1ccccc1`, the inhibition was 3%.
With `Cc1cccc2[nH]c(-c3cccc(-c4cccc(NC(=O)C(C)CN5CCN(C)CC5)c4)c3)nc12` (stereo not given), the inhibition is 1%.
As to `O=C(Nc1ccc(NC2=NCCN2)cc1)c1ccc(C(=O)Nc2ccc(NC3=NCCN3)cc2)cc1`, the inhibition is -8%.
On the same count and under the same terms, the result for `Cc1onc(-c2ccccc2)c1-c1nc(NCc2ccccc2Cl)no1` reads -3%; that for `O=C(NCc1ccccc1)c1nn(CCCN2CCC(N3CCCC3)CC2)cc1-c1ccc(Cl)c(Cl)c1`, 0%; that for `O=C(Cc1cccc(Cl)c1)N1CCc2cc3nccc(N4CCN5CCC[C@H]5C4)c3cc21`, 4%.
On to `Cn1cncc1C(=O)Nc1cccc(-c2ccc(-c3nc4ccccc4[nH]3)cc2)c1`, for which the inhibition is 1%.
Consider `CNS(=O)(=O)Cc1ccc(Nc2nccc(Nc3cccc4c3cnn4C(=O)Nc3ccccc3)n2)cc1`, for which the inhibition was 1%.
On to `Cc1nc(N)nc(N)c1-c1ccc(Br)c([N+](=O)[O-])c1`, for which the inhibition was 2%.
As to `O=C(Nc1ccc(Cl)cc1)c1ccc(CN2CCCN(CC3CCCCC3)CC2)cc1`, the inhibition is 0%.
For `CCNc1cc(C(=O)N[C@@H](Cc2ccccc2)[C@H](O)CN[C@H](C)C(C)(C)C)cc(N2CCCCS2(=O)=O)c1`, the inhibition is -2%.
With `CC(=O)Nc1cccc(-c2cnc(N)c3cc(-c4ccc5c(c4)OCO5)ccc23)c1`, the inhibition is -4%.
For the compound `CCCCCCCN1CC[C@@H](CCCc2ccnc3ccc(OCCC4CCNCC4)cc23)[C@@H](CC)C1`, the inhibition was -4%.
For the compound `CC1(C)N=C(N)N=C(N)N1OCCSCc1cc(Cl)sc1Cl`, the inhibition is -2%.
For `Cc1cc(N[C@@H](CC(C)C)C(=O)Nc2ccccc2)nc(NCCc2ccccc2)n1`, the inhibition was -1%.
For the compound `CN1CCN(CCCN(Cc2csc(-c3ccc(CNCc4ccccc4)cc3)n2)C(=O)c2cc(F)cc(F)c2)CC1`, the inhibition was -2%.
Still for that read-out and setting: the result for `COCCN1CCC(CNCC(C)(C)c2nc(-c3ccc(Cl)c(O)c3)c(-c3ccncc3)[nH]2)CC1` reads -1%; that for `O=C(NC1CCN(CCC(NC(=O)c2ccccc2)c2ccc(Cl)c(Cl)c2)CC1)c1ccc(Cl)cc1` (stereo not given), -2%.
As to `O=C(NCc1cccs1)[C@H](Cc1ccccc1)Nc1ccnc(NCC2CCCCC2)n1`, the inhibition is -2%.
For `c1cc(Nc2nc(-c3ccc(-c4csc(Nc5ccncc5)n4)cc3)cs2)ccn1`, the inhibition is -4%.
On the same count and under the same terms, in the case of `C=CCN(c1ccc(OC)cc1)S(=O)(=O)c1ccc(Cl)c(C(=O)Nc2cccc(C#N)c2)c1` it was 6%; in that of `Cn1cncc1C(=O)Nc1cccc(-c2ccc(-c3nc4ccccc4[nH]3)s2)c1`, -3%; in that of `c1ccc2c(CNc3nc(NCC4CCCCC4)nc4nc[nH]c34)cccc2c1`, -2%.
Consider `CCC1N=C(N)N=C(N)N1OCc1cccc2ccccc12` (stereo not given), for which the inhibition was -4%.
As to `CC(C)c1ccc(CN2CCCCC(NC(=O)c3cc(-c4cccc(F)c4)cs3)C2)cc1` (stereo not given), the inhibition is 1%.
Turning to `COc1cc(C2CCN(CCCCNC(=O)c3ccc(NC(=O)c4ccc(Cl)c(Cl)c4)cc3)CC2)ccc1OC(C)C`, the inhibition was -5%.
On to `CN(C)CC(=O)NCC(NCCCNc1cc(=O)c2ccccc2[nH]1)c1cc(Br)cc(Br)c1` (stereo not given), for which the inhibition is 1%.
As to `COc1cc(Cc2cnc(N)nc2N)ccc1OCC(=O)Nc1ccc(C)cc1`, the inhibition is -2%.
Same read-out and setting: the result for `CCOc1c(CNCCCNc2cc(=O)c3ccccc3[nH]2)cc(I)cc1OC` reads 2%; that for `COC(=O)Nc1cc(C(F)(F)F)ccc1N1CCCC(NS(=O)(=O)c2ccc(C(C)(C)C)cc2)C1` (stereo not given), -5%; that for `CCCCCCCN1CC[C@@H](CCC(O)c2ccnc3ccc(OC)cc23)[C@@H](CC)C1` (stereo not given in full), -1%.

System in the next assay: not listed separately
Kind of assay: inhibition of 3D7 malaria parasite growth – strain 3D7 (AID 2306).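 Note: 0% = DMSO wells and 100% = chloroquine plus artemisinin control wells.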 The note with it: P. falciparum 3D7 erythrocytic growth, LDH absorbance, 72 h; at 2 µM; stronger effect = higher value.
On to `c1cc(CN2CCCCC2)cc(-c2csc(-c3nc4ccccc4[nH]3)c2)c1`, for which the growth inhibition was 90% (active).
As for `CC(=NNC(=S)NCCc1ccccc1)c1ccccn1`, the growth inhibition was 100% (active).
For `CN1CCCC(CN2CCN(Cc3cccc(-c4ccc(-c5nc6ccccc6[nH]5)s4)c3)CC2)C1` (stereo not given), the growth inhibition is 99% (active).
In the case of `CN1CCN(c2ccc3nc(-c4ccc5nc(-c6ccc(O)cc6)[nH]c5c4)[nH]c3c2)CC1`, the growth inhibition was 99% (active).
With `CCOc1ccc2c(NN=Cc3ccccc3OC)cc(C)nc2c1`, the growth inhibition was 99% (active).
`CO/C(=C\C=C\c1cc2cc(Cl)c(Cl)cc2[nH]1)C(=O)Nc1ccc(NCCN(C)C)nc1`: the growth inhibition was 93% (active).
As to `CCN(CC)CCN(Cc1ccc(-c2ccc(C(F)(F)F)cc2)cc1)C(=O)Cn1c(CCc2cc(F)ccc2F)nc(=O)c2ccccc21`, the growth inhibition was 98% (active).
In the case of `Nc1ncc(-c2ccccc2)cc1-c1cccc2ncccc12`, the growth inhibition is 97% (active).
On the same count and under the same terms, in the case of `Cc1nc(-c2cccc(Nc3nccc(NCC(O)c4cccc(F)c4)n3)c2)cs1` (stereo not given) it was 98% (active); in that of `Cc1cnc(Nc2ccccc2)nc1NCCC(=O)Nc1ccccc1`, 89% (active).
Same read-out and setting: the result for `Cc1cccc2[nH]c(-c3cccc(-c4cccc(NC(=O)C(C)CN5CCN(C)CC5)c4)c3)nc12` (stereo not given) reads 99% (active); that for `O=C(Nc1ccc(NC2=NCCN2)cc1)c1ccc(C(=O)Nc2ccc(NC3=NCCN3)cc2)cc1`, 91% (active); that for `Cc1onc(-c2ccccc2)c1-c1nc(NCc2ccccc2Cl)no1`, 99% (active).
Turning to `O=C(NCc1ccccc1)c1nn(CCCN2CCC(N3CCCC3)CC2)cc1-c1ccc(Cl)c(Cl)c1`, the growth inhibition was 103% (active).
For the compound `O=C(Cc1cccc(Cl)c1)N1CCc2cc3nccc(N4CCN5CCC[C@H]5C4)c3cc21`, the growth inhibition is 96% (active).
`Cn1cncc1C(=O)Nc1cccc(-c2ccc(-c3nc4ccccc4[nH]3)cc2)c1`: the growth inhibition is 99% (active).
As to `CNS(=O)(=O)Cc1ccc(Nc2nccc(Nc3cccc4c3cnn4C(=O)Nc3ccccc3)n2)cc1`, the growth inhibition was 89% (active).
Still for that read-out and setting: in the case of `Cc1nc(N)nc(N)c1-c1ccc(Br)c([N+](=O)[O-])c1` it was 95% (active).
In the case of `O=C(Nc1ccc(Cl)cc1)c1ccc(CN2CCCN(CC3CCCCC3)CC2)cc1`, the growth inhibition was 92% (active).
The same measure, in the same setting: the result for `CCNc1cc(C(=O)N[C@@H](Cc2ccccc2)[C@H](O)CN[C@H](C)C(C)(C)C)cc(N2CCCCS2(=O)=O)c1` reads 95% (active).
For `CC(=O)Nc1cccc(-c2cnc(N)c3cc(-c4ccc5c(c4)OCO5)ccc23)c1`, the growth inhibition is 99% (active).
On to `CCCCCCCN1CC[C@@H](CCCc2ccnc3ccc(OCCC4CCNCC4)cc23)[C@@H](CC)C1`, for which the growth inhibition was 104% (active).
With `CC1(C)N=C(N)N=C(N)N1OCCSCc1cc(Cl)sc1Cl`, the growth inhibition was 93% (active).
As to `Cc1cc(N[C@@H](CC(C)C)C(=O)Nc2ccccc2)nc(NCCc2ccccc2)n1`, the growth inhibition was 100% (active).
Take `CN1CCN(CCCN(Cc2csc(-c3ccc(CNCc4ccccc4)cc3)n2)C(=O)c2cc(F)cc(F)c2)CC1`: the growth inhibition is 97% (active).
On to `COCCN1CCC(CNCC(C)(C)c2nc(-c3ccc(Cl)c(O)c3)c(-c3ccncc3)[nH]2)CC1`, for which the growth inhibition was 102% (active).
`O=C(NC1CCN(CCC(NC(=O)c2ccccc2)c2ccc(Cl)c(Cl)c2)CC1)c1ccc(Cl)cc1` (stereo not given): the growth inhibition is 97% (active).
For `O=C(NCc1cccs1)[C@H](Cc1ccccc1)Nc1ccnc(NCC2CCCCC2)n1`, the growth inhibition is 83% (active).
With `c1cc(Nc2nc(-c3ccc(-c4csc(Nc5ccncc5)n4)cc3)cs2)ccn1`, the growth inhibition is 100% (active).
With `C=CCN(c1ccc(OC)cc1)S(=O)(=O)c1ccc(Cl)c(C(=O)Nc2cccc(C#N)c2)c1`, the growth inhibition is 96% (active).
Still for that read-out and setting: in the case of `Cn1cncc1C(=O)Nc1cccc(-c2ccc(-c3nc4ccccc4[nH]3)s2)c1` it was 102% (active); in that of `c1ccc2c(CNc3nc(NCC4CCCCC4)nc4nc[nH]c34)cccc2c1`, 89% (active).
Take `CCC1N=C(N)N=C(N)N1OCc1cccc2ccccc12` (stereo not given): the growth inhibition was 93% (active).
Turning to `CC(C)c1ccc(CN2CCCCC(NC(=O)c3cc(-c4cccc(F)c4)cs3)C2)cc1` (stereo not given), the growth inhibition was 94% (active).
As for `COc1cc(C2CCN(CCCCNC(=O)c3ccc(NC(=O)c4ccc(Cl)c(Cl)c4)cc3)CC2)ccc1OC(C)C`, the growth inhibition is 101% (active).
Still for that read-out and setting: in the case of `CN(C)CC(=O)NCC(NCCCNc1cc(=O)c2ccccc2[nH]1)c1cc(Br)cc(Br)c1` (stereo not given) it was 98% (active); in that of `COc1cc(Cc2cnc(N)nc2N)ccc1OCC(=O)Nc1ccc(C)cc1`, 95% (active).
On the same count and under the same terms, in the case of `CCOc1c(CNCCCNc2cc(=O)c3ccccc3[nH]2)cc(I)cc1OC` it was 91% (active).
On to `COC(=O)Nc1cc(C(F)(F)F)ccc1N1CCCC(NS(=O)(=O)c2ccc(C(C)(C)C)cc2)C1` (stereo not given), for which the growth inhibition is 97% (active).
On to `CCCCCCCN1CC[C@@H](CCC(O)c2ccnc3ccc(OC)cc23)[C@@H](CC)C1` (stereo not given in full), for which the growth inhibition is 97% (active).

These data come from PubChem BioAssay.
